Reference: PubChem BioAssay (EPA / NIEHS)
Active and inactive are the calls of the source. How the source made its calls: active means hit-call score of the fitted dose curve at least 0.9, where 1 is the maximum; inactive means score below 0.9.

Legend:
[1] = read-out: Tumor necrosis factor receptor superfamily member 6 (Homo sapiens) (UniProt P25445); assay: LTEA_HepaRG_FAS: Life Technologies and Expression Analysis (LTEA) Assay for Fas cell surface death receptor (FAS) using HepaRG (AID 2283447); details: mRNA level, 48 h; actives raise or lower the signal
Method in brief: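 FAS transcript level was measured by TaqMan qRT-PCR against three housekeeping genes after 48 h chemical exposure. Cells were HepaRG, 0.5% DMSO vehicle, with a top concentration of 100 uM and half-log dilutions over eight points, in duplicate.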

[2] = read-out: Fatty acid synthase (Homo sapiens) (UniProt P49327); assay: LTEA_HepaRG_FASN: Life Technologies and Expression Analysis (LTEA) Assay for Fatty Acid Synthase (FASN) using HepaRG (AID 2283448); details: mRNA level, 48 h; actives raise or lower the signal
Method in brief: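 Transcript-level assay: HepaRG liver cells are treated for 48 h across an eight-point range topping at 100 uM, and FASN mRNA, normalized to three housekeeping genes, is compared with DMSO controls in both directions.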

[3] = read-out: Cyclin Dependent Kinase Inhibitor 1A (CDKN1A), CDKN1A (gene 1026); assay: LTEA_HepaRG_CDKN1A: Life Technologies and Expression Analysis (LTEA) Assay for Cyclin Dependent Kinase Inhibitor 1A (CDKN1A) using HepaRG (AID 2283450); details: mRNA level, 48 h; actives raise or lower the signal
Method in brief: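 Read-out is CDKN1A mRNA by TaqMan qRT-PCR, normalized to three housekeeping genes and fitted in both directions against the DMSO baseline. Human HepaRG cells were treated 48 h with test chemicals up to 100 uM in half-log steps, 0.5% DMSO.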

[4] = read-out: catalase (CAT), CAT (gene 847); assay: LTEA_HepaRG_CAT: Life Technologies and Expression Analysis (LTEA) Assay for catalase (CAT) using HepaRG (AID 2283452); details: mRNA level, 48 h; actives raise or lower the signal
Method in brief: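 Expression of CAT was quantified by TaqMan qRT-PCR with ACTB/GAPDH/POLR2A normalization after 48 h chemical exposure of HepaRG. Eight-point half-log series, top 100 uM, in 0.5% DMSO; gain or loss fitted against vehicle.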

[5] = read-out: Cytochrome P450 (CYP1A1), CYP1A1 (gene 1543); assay: LTEA_HepaRG_CYP1A1: Life Technologies and Expression Analysis (LTEA) Assay for Cytochrome P450 (CYP1A1) using HepaRG (AID 2283454); details: mRNA level, 48 h; actives raise or lower the signal
Method in brief: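 HepaRG, 48 h post-plating switched to serum-free induction medium; 8-pt conc-response (top 100 uM, half-log, 0.5% DMSO), duplicates, 48 h. Lysis in RLT, TaqMan qRT-PCR for CYP1A1; gain or loss vs DMSO.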

[6] = read-out: CFLAR gene, CFLAR (gene 8837); assay: LTEA_HepaRG_CFLAR: Life Technologies and Expression Analysis (LTEA) Assay for CFLAR gene using HepaRG (AID 2283455); details: mRNA level, 48 h; actives raise or lower the signal
Method in brief: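 HepaRG, 48 h exposure, 8-pt conc-response (100 uM top, half-log), 0.5% DMSO vehicle, duplicates. CFLAR expression by qRT-PCR; ACTB/GAPDH/POLR2A normalization; gain or loss fit vs DMSO baseline.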

[7] = read-out: Forkhead box O1 (FOXO1), FOXO1 (gene 2308); assay: LTEA_HepaRG_FOXO1: Life Technologies and Expression Analysis (LTEA) Assay for Forkhead box O1 (FOXO1) using HepaRG (AID 2283456); details: mRNA level, 48 h; actives raise or lower the signal
Method in brief: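 Readout is FOXO1 transcript level by multiplexed qRT-PCR against three housekeeping genes, curve-fitted in both directions relative to 0.5% DMSO vehicle. Human HepaRG cultures received chemicals for 48 h, up to 100 uM in half-log steps.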

[8] = read-out: Forkhead box O3 (FOXO3), FOXO3 (gene 2309); assay: LTEA_HepaRG_FOXO3: Life Technologies and Expression Analysis (LTEA) Assay for Forkhead box O3 (FOXO3) using HepaRG (AID 2283459); details: mRNA level, 48 h; actives raise or lower the signal
Method in brief: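 HepaRG, 48 h post-dose; 8 conc., half-log from 100 uM, 0.5% DMSO, duplicates; serum-free induction medium. Readout: FOXO3 mRNA, TaqMan qRT-PCR, housekeeping-normalized. Bidirectional curve fit vs DMSO baseline.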

[9] = read-out: ABC Transporter (ABCB1), ABCB1 (gene 5243); assay: LTEA_HepaRG_ABCB1: Life Technologies and Expression Analysis (LTEA) Assay for ABC Transporter (ABCB1) using HepaRG (AID 2283460); details: mRNA level, 48 h; actives raise or lower the signal
Method in brief: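 Expression of ABCB1 was quantified by qRT-PCR against three housekeeping genes after human HepaRG cultures received test chemicals for 48 hours. Concentrations spanned eight half-log steps topping at 100 uM in 0.5% DMSO; gain or loss of signal was fitted relative to vehicle.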

[10] = read-out: growth arrest and DNA damage 45 (GADD45B), GADD45B (gene 4616); assay: LTEA_HepaRG_GADD45B: Life Technologies and Expression Analysis (LTEA) Assay for growth arrest and DNA damage 45 (GADD45B) using HepaRG (AID 2283461); details: mRNA level, 48 h; actives raise or lower the signal
Method in brief: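 HepaRG, ~100,000 cells/well, 48 h plating; serum-free induction medium; cpd 100 uM top, half-log x8, 0.5% DMSO, duplicate, 48 h; lysis in RLT, RNA isolation, qRT-PCR; norm ACTB/GAPDH/POLR2A; bidirectional fit vs DMSO.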

[11] = read-out: ABC Transporter (ABCC3), ABCC3 (gene 8714); assay: LTEA_HepaRG_ABCC3: Life Technologies and Expression Analysis (LTEA) Assay for ABC Transporter (ABCC3) using HepaRG (AID 2283462); details: mRNA level, 48 h; actives raise or lower the signal
Method in brief: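 Human HepaRG, 48 h dosing, 8-pt half-log series from 100 uM, 0.5% DMSO vehicle, duplicates. ABCC3 mRNA by TaqMan qRT-PCR, housekeeping-normalized; bidirectional curve fit vs DMSO.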

[12] = read-out: ABC Transporter (ABCB11), ABCB11 (gene 8647); assay: LTEA_HepaRG_ABCB11: Life Technologies and Expression Analysis (LTEA) Assay for ABC Transporter (ABCB11) using HepaRG (AID 2283463); details: mRNA level, 48 h; actives raise or lower the signal
Method in brief: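 ABCB11 transcript levels are read by Fluidigm TaqMan qRT-PCR after 48 h chemical treatment of human HepaRG cells. Concentrations span 100 uM downward in half-log steps with 0.5% DMSO; gain or loss is fitted against DMSO controls.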

[13] = read-out: ABC Transporter (ABCC2), ABCC2 (gene 1244); assay: LTEA_HepaRG_ABCC2: Life Technologies and Expression Analysis (LTEA) Assay for ABC Transporter (ABCC2) using HepaRG (AID 2283464); details: mRNA level, 48 h; actives raise or lower the signal
Method in brief: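 HepaRG, 48 h post-plating; serum-free induction medium; cpd 8-pt, 100 uM top, half-log, 0.5% DMSO, duplicate, 48 h. Readout: ABCC2 mRNA by qRT-PCR, norm. ACTB/GAPDH/POLR2A. Bidirectional fit vs DMSO baseline.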

[14] = read-out: Broad substrate specificity ATP-binding cassette transporter ABCG2 (Homo sapiens) (UniProt Q9UNQ0); assay: LTEA_HepaRG_ABCG2: Life Technologies and Expression Analysis (LTEA) Assay for ABC Transporter (ABCG2) using HepaRG (AID 2283465); details: mRNA level, 48 h; actives raise or lower the signal
Method in brief: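 Read-out is ABCG2 mRNA induction or loss quantified by qRT-PCR after 48 h chemical treatment of human HepaRG cells, normalized to three housekeeping genes. Concentrations reached 100 uM top in half-log steps; fitting was bidirectional against 0.5% DMSO.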

[15] = read-out: ATP-citrate lyase (ACLY), ACLY (gene 47); assay: LTEA_HepaRG_ACLY: Life Technologies and Expression Analysis (LTEA) Assay for ATP-citrate lyase (ACLY) using HepaRG (AID 2283466); details: mRNA level, 48 h; actives raise or lower the signal
Method in brief: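 HepaRG, 48 h exposure, 8-pt half-log dilutions (top 100 uM), 0.5% DMSO. Readout: ACLY mRNA, TaqMan qRT-PCR, housekeeping-normalized (ACTB/GAPDH/POLR2A). Bidirectional curve fit vs DMSO.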

[16] = read-out: Cyclin D1 (CCND1), CCND1 (gene 595); assay: LTEA_HepaRG_CCND1: Life Technologies and Expression Analysis (LTEA) Assay for Cyclin D1 (CCND1) using HepaRG (AID 2283451); details: mRNA level, 48 h; actives raise or lower the signal
Method in brief: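 HepaRG plated 48 h, medium switched to serum-free induction medium, chemicals added in duplicate (top 100 uM, half-log steps, 0.5% DMSO) for 48 h, cells lysed, RNA measured by TaqMan qRT-PCR.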

[17] = CEETOX_H295R_TESTO: CeeTox H295R High-throughput Steroidogenesis Assay for Testosterone (TESTO) (AID 2283457); details: actives raise or lower the signal
Method in brief: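 H295R, passage ≤10, 48 h dosing; media extracted with MTBE → HPLC-MS/MS for testosterone; 7-pt standard curve sets LLOQ/ULOQ; bidirectional fit vs DMSO; MTT viability same wells.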

[18] = read-out: growth arrest and DNA damage 45 (GADD45A), GADD45A (gene 1647); assay: LTEA_HepaRG_GADD45A: Life Technologies and Expression Analysis (LTEA) Assay for growth arrest and DNA damage 45 (GADD45A) using HepaRG (AID 2283458); details: mRNA level, 48 h; actives raise or lower the signal
Method in brief: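 Human HepaRG liver cells are treated in duplicate for 48 h with chemicals in 0.5% DMSO, highest concentration 100 uM. Expression is read by qRT-PCR and analyzed in both directions against vehicle.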

[19] = read-out: Cyclin D2 (CCND2), CCND2 (gene 894); assay: LTEA_HepaRG_CCND2: Life Technologies and Expression Analysis (LTEA) Assay for Cyclin D2 (CCND2) using HepaRG (AID 2283449); details: mRNA level, 48 h; actives raise or lower the signal
Method in brief: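 Read-out is CCND2 mRNA level measured by qRT-PCR in human HepaRG liver cells and normalised to three housekeeping genes. Chemicals were applied for 48 h at up to 100 uM, with gain or loss fitted relative to 0.5% DMSO.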

Broad substrate specificity ATP-binding cassette transporter ABCG2 (Homo sapiens), sequence (Q9UNQ0 whole entry, looked up): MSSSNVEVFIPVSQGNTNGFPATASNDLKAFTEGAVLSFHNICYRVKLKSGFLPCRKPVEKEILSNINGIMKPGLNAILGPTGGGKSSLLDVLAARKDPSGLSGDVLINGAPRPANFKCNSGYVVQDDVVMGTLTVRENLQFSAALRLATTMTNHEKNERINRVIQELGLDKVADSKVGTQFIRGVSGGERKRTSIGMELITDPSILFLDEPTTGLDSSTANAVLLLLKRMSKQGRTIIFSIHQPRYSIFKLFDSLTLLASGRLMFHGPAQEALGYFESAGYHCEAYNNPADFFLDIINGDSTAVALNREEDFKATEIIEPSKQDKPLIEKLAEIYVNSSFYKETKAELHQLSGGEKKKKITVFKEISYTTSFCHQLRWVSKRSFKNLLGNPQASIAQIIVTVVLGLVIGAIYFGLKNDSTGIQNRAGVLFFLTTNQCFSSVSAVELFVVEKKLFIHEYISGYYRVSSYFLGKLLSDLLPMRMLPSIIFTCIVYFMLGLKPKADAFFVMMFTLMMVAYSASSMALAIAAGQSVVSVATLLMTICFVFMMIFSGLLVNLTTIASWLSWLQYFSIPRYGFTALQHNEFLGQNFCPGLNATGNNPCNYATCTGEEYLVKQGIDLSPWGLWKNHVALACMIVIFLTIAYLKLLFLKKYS
Fatty acid synthase (Homo sapiens), sequence (P49327 whole entry, looked up): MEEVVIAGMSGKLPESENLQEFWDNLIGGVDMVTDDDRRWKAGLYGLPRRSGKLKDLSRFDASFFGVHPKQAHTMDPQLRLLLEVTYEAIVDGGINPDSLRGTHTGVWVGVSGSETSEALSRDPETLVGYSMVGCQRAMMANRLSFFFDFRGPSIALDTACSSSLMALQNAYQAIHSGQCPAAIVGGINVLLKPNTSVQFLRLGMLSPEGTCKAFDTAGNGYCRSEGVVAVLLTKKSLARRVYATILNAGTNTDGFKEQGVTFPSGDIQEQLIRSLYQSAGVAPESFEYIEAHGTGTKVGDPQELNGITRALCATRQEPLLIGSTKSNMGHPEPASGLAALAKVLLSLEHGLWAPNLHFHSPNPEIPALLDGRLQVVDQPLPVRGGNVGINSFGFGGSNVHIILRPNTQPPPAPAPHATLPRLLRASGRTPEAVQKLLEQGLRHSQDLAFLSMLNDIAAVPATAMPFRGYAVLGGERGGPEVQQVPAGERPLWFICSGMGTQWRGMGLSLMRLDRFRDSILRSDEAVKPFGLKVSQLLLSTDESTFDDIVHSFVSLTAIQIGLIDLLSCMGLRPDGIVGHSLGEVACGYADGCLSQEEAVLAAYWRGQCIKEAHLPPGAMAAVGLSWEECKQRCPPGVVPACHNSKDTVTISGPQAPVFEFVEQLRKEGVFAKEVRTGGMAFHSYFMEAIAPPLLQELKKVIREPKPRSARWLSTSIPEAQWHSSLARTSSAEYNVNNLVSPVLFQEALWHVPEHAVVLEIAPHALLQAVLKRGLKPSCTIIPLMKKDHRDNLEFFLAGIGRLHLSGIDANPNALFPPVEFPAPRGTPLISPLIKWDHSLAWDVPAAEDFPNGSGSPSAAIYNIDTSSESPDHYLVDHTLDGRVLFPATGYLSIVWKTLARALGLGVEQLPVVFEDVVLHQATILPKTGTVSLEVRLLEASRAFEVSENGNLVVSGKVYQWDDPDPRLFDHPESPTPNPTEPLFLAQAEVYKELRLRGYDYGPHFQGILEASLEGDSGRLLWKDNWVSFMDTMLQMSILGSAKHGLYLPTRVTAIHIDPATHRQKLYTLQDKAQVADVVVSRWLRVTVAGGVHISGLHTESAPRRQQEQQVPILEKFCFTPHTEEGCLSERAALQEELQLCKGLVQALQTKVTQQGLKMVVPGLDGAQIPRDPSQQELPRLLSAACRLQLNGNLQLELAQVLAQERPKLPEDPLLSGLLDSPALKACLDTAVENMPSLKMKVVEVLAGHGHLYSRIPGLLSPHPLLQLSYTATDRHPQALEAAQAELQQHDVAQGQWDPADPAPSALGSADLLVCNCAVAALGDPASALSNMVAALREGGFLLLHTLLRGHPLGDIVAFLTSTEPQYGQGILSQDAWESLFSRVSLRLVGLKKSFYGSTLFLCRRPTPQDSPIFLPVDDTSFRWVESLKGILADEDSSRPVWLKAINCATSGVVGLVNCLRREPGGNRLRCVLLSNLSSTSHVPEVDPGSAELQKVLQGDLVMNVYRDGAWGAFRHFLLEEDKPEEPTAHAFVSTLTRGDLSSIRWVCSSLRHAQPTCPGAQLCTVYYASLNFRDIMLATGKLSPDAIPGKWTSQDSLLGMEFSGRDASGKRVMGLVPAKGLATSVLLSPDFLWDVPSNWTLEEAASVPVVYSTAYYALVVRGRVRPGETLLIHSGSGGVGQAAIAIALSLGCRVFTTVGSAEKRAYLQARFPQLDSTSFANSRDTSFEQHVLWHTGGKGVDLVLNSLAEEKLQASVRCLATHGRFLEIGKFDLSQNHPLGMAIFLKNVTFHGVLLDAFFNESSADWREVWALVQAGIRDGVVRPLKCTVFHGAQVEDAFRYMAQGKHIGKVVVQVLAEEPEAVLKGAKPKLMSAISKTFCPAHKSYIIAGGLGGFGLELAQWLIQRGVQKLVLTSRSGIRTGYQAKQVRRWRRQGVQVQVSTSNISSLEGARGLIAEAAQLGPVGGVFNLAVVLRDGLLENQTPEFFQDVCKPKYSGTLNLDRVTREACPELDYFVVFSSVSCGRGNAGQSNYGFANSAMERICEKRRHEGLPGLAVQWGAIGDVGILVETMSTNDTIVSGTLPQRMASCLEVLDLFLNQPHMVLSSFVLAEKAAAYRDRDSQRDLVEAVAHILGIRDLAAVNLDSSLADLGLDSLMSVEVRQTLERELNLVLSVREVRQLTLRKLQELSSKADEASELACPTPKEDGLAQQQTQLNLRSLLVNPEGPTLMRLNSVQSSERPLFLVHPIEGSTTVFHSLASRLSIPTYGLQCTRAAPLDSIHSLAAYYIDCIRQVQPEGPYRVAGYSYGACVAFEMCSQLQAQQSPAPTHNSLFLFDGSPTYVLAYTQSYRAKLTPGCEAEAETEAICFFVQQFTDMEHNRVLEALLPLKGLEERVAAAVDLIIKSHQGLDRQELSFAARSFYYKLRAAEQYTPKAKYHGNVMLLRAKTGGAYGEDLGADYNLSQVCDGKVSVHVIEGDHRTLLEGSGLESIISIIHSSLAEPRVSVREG

For C=CCOC(=O)c1ccccc1C(=O)OCC=C, the outcome [1] was “inactive”, the outcome [2] was “inactive” and the outcome [3] was “inactive”. For the same compound, the outcome [4] was “inactive”, the AC50 [5] was 50 µM (active) and the outcome [6] was “inactive”. For the same compound, the outcome [7] was “inactive”, the outcome [8] was “inactive” and the outcome [9] was “inactive”. The outcome [10] was “inactive”, the outcome [11] was “inactive” and the outcome [12] was “inactive”. The outcome [13] was “inactive”, the outcome [14] was “inactive” and the outcome [15] was “inactive”.
With Cc1cccc(Nc2cc(Cl)nc(SCC(=O)O)n2)c1C the outcome [1] was “inactive”, the outcome [2] was “inactive” and the outcome [3] was “inactive”. The outcome [16] was “inactive”, the outcome [4] was “inactive” and the AC50 [5] was 50 µM (active). The outcome [6] was “inactive”, the outcome [7] was “inactive” and the outcome [17] was “inactive”. For the same compound, the outcome [18] was “inactive”, the outcome [8] was “inactive” and the AC50 [9] was 50 µM (active). The outcome [10] was “inactive”, the outcome [11] was “inactive” and the outcome [12] was “inactive”. For the same compound, the AC50 [13] was 82.3 µM (active), the outcome [14] was “inactive” and the outcome [15] was “inactive”.
In the case of CCOC(=O)CCC(=O)OCC, the AC50 [1] is reported as 85.1 µM (active), the outcome [2] is reported as “inactive” and the outcome [19] is reported as “inactive”. For the same compound, the outcome [3] was “inactive”, the outcome [4] was “inactive” and the outcome [5] was “inactive”. The outcome [6] was “inactive”, the outcome [7] was “inactive” and the outcome [18] was “inactive”. For the same compound, the outcome [8] was “inactive”, the outcome [9] was “inactive” and the outcome [10] was “inactive”. The outcome [12] was “inactive”, the outcome [13] was “inactive” and the outcome [14] was “inactive”. The outcome [15] was “inactive”.
